Reference: PubChem BioAssay (EPA / NIEHS)
Results filed as inconclusive are left out. The source made the active and inactive calls. The calls were made as follows: active = hit-call score of the fitted dose curve at least 0.9, where 1 is the maximum; inconclusive = response in the unintended direction; inactive = score below 0.9.

Target: Glucocorticoid receptor (Homo sapiens) (UniProt P04150)
Test: ATG_GR_TRANS: Attagene TRANS-FACTORIAL HepG2 Assay for human Glucocorticoid Receptor (GR) (AID 2282978);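 also: activators score as hits since higher reporter transcript over DMSO is fitted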
Details: HepG2 Attagene TRANS GR reporter, mRNA transcription
Method in brief: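 Measurement of GAL4-UAS-driven reporter mRNA in human HepG2 liver cells 24 h post-dosing, using RT-PCR with fluorescent labelling and capillary electrophoresis; the transfected constructs report exogenous NR-GAL4 chimera activity, fitted upward against DMSO.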

Chain of Glucocorticoid receptor (Homo sapiens) (P04150 whole entry, looked up): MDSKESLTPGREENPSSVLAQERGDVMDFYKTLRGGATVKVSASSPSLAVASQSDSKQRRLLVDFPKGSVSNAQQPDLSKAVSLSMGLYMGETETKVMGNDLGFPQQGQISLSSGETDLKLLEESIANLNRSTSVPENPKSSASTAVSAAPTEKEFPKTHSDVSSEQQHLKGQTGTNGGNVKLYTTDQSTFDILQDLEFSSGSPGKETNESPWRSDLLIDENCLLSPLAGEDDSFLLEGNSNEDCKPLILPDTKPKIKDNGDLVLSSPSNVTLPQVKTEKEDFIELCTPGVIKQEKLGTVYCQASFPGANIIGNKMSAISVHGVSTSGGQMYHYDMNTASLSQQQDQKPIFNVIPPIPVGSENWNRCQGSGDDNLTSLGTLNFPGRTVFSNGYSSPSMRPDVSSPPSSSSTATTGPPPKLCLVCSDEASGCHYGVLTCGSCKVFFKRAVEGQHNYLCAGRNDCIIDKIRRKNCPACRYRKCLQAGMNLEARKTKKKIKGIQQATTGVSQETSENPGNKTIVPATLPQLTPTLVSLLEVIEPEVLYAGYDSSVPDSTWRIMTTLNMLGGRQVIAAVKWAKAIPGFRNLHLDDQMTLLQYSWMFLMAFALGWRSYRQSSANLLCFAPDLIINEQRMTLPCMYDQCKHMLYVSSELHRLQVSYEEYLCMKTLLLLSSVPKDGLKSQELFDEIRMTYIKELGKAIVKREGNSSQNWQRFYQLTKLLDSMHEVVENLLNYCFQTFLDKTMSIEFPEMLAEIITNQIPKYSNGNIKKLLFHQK

outcome, inactive:
CC1(C)[C@H](C(=O)OCc2cccc(Oc3ccccc3)c2)[C@@H]1C=C(Cl)Cl, C=CC(C)(O)CCC=C(C)CCC=C(C)C (stereo not drawn), O=C(O)CCCCCCCCCCC(=O)O, COc1ccc(Nc2ccccc2)c(C)c1, CNCCCC12CCC(c3ccccc31)c1ccccc12, Clc1ccc(Cl)c(Cl)c1Cl, OC[C@H]1O[C@H](O[C@]2(CCl)O[C@H](CCl)[C@@H](O)[C@@H]2O)[C@H](O)[C@@H](O)[C@H]1Cl, O=C(O)c1ccc([N+](=O)[O-])cc1, COCCOCCOCCOCCOCCO, O=C(O)CCSCCC(=O)O, O=c1cc(-c2ccccc2)oc2cc(O)cc(O)c12, Nc1ccc(F)c([N+](=O)[O-])c1, Cc1cccc(Nc2ccccc2C(=O)O)c1C, CCCCCCCCCCCCCOS(=O)(=O)O, COc1ccnc(CS(=O)c2nc3cc(OC(F)F)ccc3[nH]2)c1OC (stereo not drawn), CN1Cc2c(N)cccc2C(c2ccccc2)C1 (stereo not drawn), CCCCN, CC(C)(CO)[N+](=O)[O-], O=C1OC2(c3cc(Br)c(O)c(Br)c3Oc3c2cc(Br)c(O)c3Br)c2c(Cl)c(Cl)c(Cl)c(Cl)c21, Cc1cccc(C)c1[N+](=O)[O-], CCO[Si](CCCS)(OCC)OCC, COCCCOc1ccnc(CS(=O)c2nc3ccccc3[nH]2)c1C (stereo not drawn), C=CC(=O)OCC(O)COc1ccccc1 (stereo not drawn), O=CCCc1ccccc1, c1ccc2[nH]ccc2c1, O=S(=O)(O)c1cccc2c(S(=O)(=O)O)cccc12, CCOC(=S)SSC(=S)OCC, Nc1cccc(S(=O)(=O)c2cccc(N)c2)c1, O=C(O)CCCCC1CCSS1 (stereo not drawn), CC(=O)C(C)=O, NCCOCCO, CCCCOCCOCCSC#N, NC(N)=NC(=O)c1nc(Cl)c(N)nc1N, CC(=O)O[C@H](CC(=O)[O-])C[N+](C)(C)C, CCC(C)CCCC(C)(C)O (stereo not drawn), O=Cc1ccc(F)cc1, COC(=O)Cc1cccc2ccccc12, CC(C)c1cccc(O)c1
